Screen size: about 370,000 compounds; about 3,100 (0.84%) were called active. Many of the other results were omitted from the sample, so actives are more common in it than they were. A number with no mark means an inactive call. Rule as the data show it: active = inhibition above about 9.5%; inactive = the rest.
These compounds were tested against 1-phosphatidylinositol 4,5-bisphosphate phosphodiesterase gamma-1 (Homo sapiens) (UniProt P19174) (assay: blockers of human PLCG1 activity – biochemical, fluorescence, purified enzyme, primary screen (AID 720700)). Conditions: purified PLC-gamma1, fluorogenic substrate, at 12.2 µM, hits give high values.
Sequence of 1-phosphatidylinositol 4,5-bisphosphate phosphodiesterase gamma-1 (Homo sapiens) (P19174 whole entry, looked up): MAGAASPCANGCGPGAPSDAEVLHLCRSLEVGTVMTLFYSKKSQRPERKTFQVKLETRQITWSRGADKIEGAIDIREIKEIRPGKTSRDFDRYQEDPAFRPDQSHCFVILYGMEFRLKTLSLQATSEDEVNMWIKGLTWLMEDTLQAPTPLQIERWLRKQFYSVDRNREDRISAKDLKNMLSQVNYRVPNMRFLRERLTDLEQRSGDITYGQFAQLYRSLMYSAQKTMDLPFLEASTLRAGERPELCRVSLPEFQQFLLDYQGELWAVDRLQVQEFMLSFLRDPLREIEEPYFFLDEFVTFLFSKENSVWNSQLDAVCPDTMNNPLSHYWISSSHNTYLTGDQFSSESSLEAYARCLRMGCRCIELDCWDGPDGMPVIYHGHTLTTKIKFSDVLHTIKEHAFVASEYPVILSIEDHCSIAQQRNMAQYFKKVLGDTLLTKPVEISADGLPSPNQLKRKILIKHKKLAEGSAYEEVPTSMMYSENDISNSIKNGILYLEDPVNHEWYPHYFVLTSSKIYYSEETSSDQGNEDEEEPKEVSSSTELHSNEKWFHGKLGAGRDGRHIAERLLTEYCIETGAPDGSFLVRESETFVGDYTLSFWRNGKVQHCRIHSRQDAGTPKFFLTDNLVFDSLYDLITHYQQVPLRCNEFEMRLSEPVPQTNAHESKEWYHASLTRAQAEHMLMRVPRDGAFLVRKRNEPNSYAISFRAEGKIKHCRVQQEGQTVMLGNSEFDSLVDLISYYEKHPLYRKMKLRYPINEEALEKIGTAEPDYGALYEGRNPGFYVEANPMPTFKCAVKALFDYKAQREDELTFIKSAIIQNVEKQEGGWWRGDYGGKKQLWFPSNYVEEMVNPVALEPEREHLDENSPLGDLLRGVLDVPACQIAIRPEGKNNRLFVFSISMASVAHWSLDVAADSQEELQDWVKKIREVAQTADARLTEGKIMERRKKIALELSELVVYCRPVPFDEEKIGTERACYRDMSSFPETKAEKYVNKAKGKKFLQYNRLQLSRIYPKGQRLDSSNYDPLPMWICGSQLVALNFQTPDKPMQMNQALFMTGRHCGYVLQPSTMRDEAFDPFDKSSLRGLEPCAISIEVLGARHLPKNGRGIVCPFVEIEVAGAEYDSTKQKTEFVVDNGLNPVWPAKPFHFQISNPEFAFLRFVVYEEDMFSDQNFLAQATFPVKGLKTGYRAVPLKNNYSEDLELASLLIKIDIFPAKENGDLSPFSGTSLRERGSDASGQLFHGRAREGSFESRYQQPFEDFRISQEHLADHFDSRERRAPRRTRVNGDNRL

Row | Compound | inhibition
1 | C=CC[C@@H](CC(=O)N[C@@H](CO)Cc1ccccc1)C(=O)NCCOC(=O)[C@@H](CC=C)CC(=O)OC(C)(C)C | 5.69%
2 | COCCNC(=O)C(c1ccc(O)cc1)N(C(=O)CCC(=O)Nc1nccs1)c1ccc(C)cc1 (stereo not given) | 15.2% (active)
3 | COC(=O)c1ccc(CSc2nnc(N)s2)o1 | -0.29%
4 | CC(=O)O[C@@]1(C(C)=O)CCC2[C@H]3C=C(C)C4=CC(=O)CC[C@@]4(C)C3CC[C@]21C (stereo not given in full) | -2.78%
5 | CC(C)(C)OC(=O)NCc1cc(F)ccc1/C=C/S(=O)(=O)NCCc1ccccc1 | 2.46%
6 | COC(=O)C1CN(CCc2ccccc2)CCS(=O)(=O)N1Cc1cccc(Cl)c1 (stereo not given) | 0.86%
7 | CCOC(=O)c1csc(NC(=O)C2CCCN(S(=O)(=O)c3ccc(Cl)s3)C2)n1 (stereo not given) | 6.52%
8 | CCCCn1c(SCC(=O)N2CCC(C(=O)OCC)CC2)nc2cc(S(N)(=O)=O)ccc21 | 0.98%
9 | CN(CC(=O)NC1CCCCC1)S(=O)(=O)c1cccc2cccnc12 | -1.31%
10 | O=S1(=O)c2c(cccc2N2CCSCC2)Oc2ccccc2CN1Cc1cn(Cc2ccc(F)cc2)nn1 | -5.24%
11 | COC(=O)[C@]12C[C@H](CC(=O)NCCCN3CCCC3=O)C(=O)N(CCc3ccc(OC)c(OC)c3)C1=C[C@H](COCc1ccccc1)O[C@@H]2C | 4.14%
12 | CCc1c(C)nc(SCC(=O)NC2CCCC2)[nH]c1=O | 0.69%
13 | O=C1N/C(=N\N=C\c2ccco2)SC1Cc1ccc(F)cc1 (stereo not given) | 2.17%
14 | O=C(NC1CCCCN(Cc2cccc(C(F)(F)F)c2)C1=O)c1ccccc1I (stereo not given) | -1.03%
15 | CC(C)Cn1cnc2c1c(=O)n(CC(=O)NN)c(=O)n2Cc1ccccc1 | -18.6%
16 | Nc1nc(NCC(=O)O)nc(N2CCCCCC2)c1[N+](=O)[O-] | 9.71% (active)
17 | CCC(=O)Nc1nc(OC)cc(OC)n1 | 2.37%
18 | Cc1nc(-c2ccc(F)cc2)c(CC(=O)N2CCN(S(=O)(=O)c3ccc(F)cc3)CC2)s1 | 12.6% (active)
19 | COc1ccc(Cn2cc(CN3[C@@H](CC(C)C)COc4cc(Br)ccc4S3(=O)=O)nn2)cc1 | 3.87%
20 | CCC(=O)Nc1ccc(S(=O)(=O)NCC2CCCO2)cc1 (stereo not given) | 3.4%
21 | COc1ccc(CCNC(=O)COC(=O)Cc2cccc(F)c2)cc1 | -3.08%
22 | CN(C)S(=O)(=O)c1cccc(NC(=O)COc2ccc3ccccc3c2)c1 | 2.81%

Row | Compound | inhibition
23 | CN(C)S(=O)(=O)c1cccc(NC(=O)COC(=O)C2(c3ccccc3F)CCCC2)c1 | 11.9% (active)
24 | Cc1ccc(NC(=O)Cc2cccc(F)c2)c(S(=O)(=O)N2CCOCC2)c1 | -42.8%
25 | COC(=O)[C@H](C(C)C)N1CCc2nnn(Cc3ccc(C)cc3)c2-c2ccccc2S1(=O)=O | 0.55%
26 | Cc1ccc(C2=CCN(C)C(=O)N2c2ccc(Cl)cc2)cc1 | -0.42%
27 | Cc1c(C#N)c2ncn(CC#N)c(=O)c2n1-c1ccccc1 | 9.69% (active)
28 | O=C1Nc2ccccc2OC1CC(=O)N1CCCCCCC1 (stereo not given) | -0.62%
29 | O=C(CSc1nnc(-c2ccccn2)n1-c1ccc(Cl)cc1)Nc1ccccc1-c1ccccc1 | 0.96%
30 | CCc1c(C)nc(N2CCN(Cc3ccccc3)CC2)[nH]c1=O | -1.09%
31 | Cc1ccc(NS(=O)(=O)c2ccc3c(c2)n(C)c(=O)c(=O)n3C)c(C)c1 | -0.33%
32 | COc1cccc(CSc2nnc(-c3cccnc3)n2Cc2ccccc2)c1 | -0.88%
33 | Clc1ccc(C2[C@H]3CN(CC4CCCCC4)[C@H](c4ccccc4)C34CC2(c2cccnc2)C4)cn1 (stereo not given in full) | 12.1% (active)
34 | O=C(c1c[nH]c2ccccc12)N1CCC(Oc2cccnc2)CC1 | 5.31%
35 | CC1(C(=O)NCc2ccccc2)CSCC(=O)N1CCCN1CCOCC1 (stereo not given) | 10.3% (active)
36 | COc1cc(/C=C/C(=O)n2cnc3ccccc32)cc(OC)c1OC | -0.84%
37 | COc1cccc(CCNC(=O)COc2cccc3c2OC(C)(C)C3)c1 | 3.51%
38 | NC(=O)C1CCN(C(=O)c2ccc3c(=O)n(Cc4cccc(Br)c4)c(=S)[nH]c3c2)CC1 | 4.14%
39 | Cc1cc(C(=O)NNC(=O)c2cccc(S(=O)(=O)N3CCOCC3)c2)c2ccccc2n1 | 1.34%
40 | COc1ccc(C2CC=C(C(=O)O)C(c3ccccc3F)N2S(=O)(=O)c2ccc(C)cc2)cc1OC (stereo not given) | -0.05%
41 | O=C(c1ccncc1)N1CC[C@H]2[C@H](CCCN2Cc2ccc(F)cc2)C1 | 2.52%
42 | O=C(/C=C/c1c(Cl)cccc1Cl)NCc1ccccc1 | 3.49%
43 | O=S(=O)(Nc1ccc(Oc2ncccn2)c(Cl)c1)c1ccc(F)cc1 | 9.74% (active)
44 | COC(=O)[C@@]12CCCCC=C1N(CCc1ccc(Cl)cc1)C(=O)[C@H]2CC(=O)NCc1ccc(OC)c(OC)c1 | 2.08%

Row | Compound | inhibition
45 | Cc1cccc(NC(=O)c2ccc(COc3ccccc3[N+](=O)[O-])o2)n1 | -0.91%
46 | O=C(C[C@H]1C(=O)N(c2ccc(F)c(F)c2)C[C@@H]1Cc1ccccc1)Nc1ccccc1 | 17.8% (active)
47 | O=C(CSc1nnc(-c2ccccc2)n1Cc1ccco1)Nc1ccccc1-c1ccccc1 | 8.54%
48 | O=S(=O)(NCCCN1CCOCC1)c1ccc(F)c(Cl)c1 | -0.87%
49 | O=C1CC(c2ccc3c(c2)OCO3)N=C2N(CC3CC3)C/C(=C/c3ccccc3)N12 (stereo not given) | -5.26%
50 | CC[C@]12c3[nH]c4ccc(Cl)cc4c3CCN1C(=O)[C@@H](CC(=O)NCCN1CCOCC1)C[C@@H]2C(=O)N1CCN(C(=O)C2CC2)CC1 | 0.47%
51 | COc1ccc(NC(=O)c2ccccc2CC[N+](=O)[O-])cc1 | 0.81%
52 | COc1ccc(CNC(=O)COC(=O)CCS(=O)(=O)c2ccc(C)cc2)cc1OC | 0.41%
53 | COC(=O)c1cc(S(=O)(=O)N2CCN(c3ccccc3C)CC2)cn1C | -2.77%
54 | CN(C(=O)c1ccc(NC(=O)Cc2cccc(NC(=O)C3CCN(C(=O)c4ccccc4)CC3)c2)cc1)C1CC1 | 10.7% (active)
55 | Cc1cccc(N2C(=O)N3[C@H](c4ccc(F)cc4)[C@@H]4C(=O)N(C5CCCCC5)C(=O)[C@@H]4[C@]3(Cc3ccccc3)C2=O)c1 | 2.62%
56 | O=C(CSc1ccccc1)Nc1cccc(S(=O)(=O)N2CCOCC2)c1 | 11.5% (active)
57 | COC(=O)c1cccc(Cn2ccc3ccc(-c4ccc5ccn(C(=O)c6ccccc6C)c5c4)cc32)c1 | -16.3%
58 | CCN(CC)C(=O)CC[C@H]1CC[C@]2(CCCN(Cc3ccc(Cl)cc3)C2)O1 | 3.26%
59 | O=C(O)C1CCCCC1C(=O)N1CCN(S(=O)(=O)c2ccc(F)cc2)CC1 (stereo not given) | 4.99%
60 | O=C(OCC(=O)N1CCN(c2ccccc2)CC1)c1ccc([N+](=O)[O-])s1 | -1.31%
61 | Cc1ccc(C(=O)C(=S)N2CCOCC2)cc1 | 0.9%
62 | Cc1nc(CNc2ncnc3ccc(-c4ccc5c(c4)OCO5)cc23)cs1 | -104%
63 | COc1ccc(CCNC(=O)CSc2nc3c([nH]2)c(=O)n(C)c(=O)n3C)cc1 | -0.19%
64 | S=c1[nH]nc(-c2cccnc2)n1/N=C/C(Cl)=C\c1ccccc1 | 12.7% (active)
65 | O=C(CSc1ncn[nH]1)N/N=C/c1ccc(F)cc1 | 9.55% (active)
66 | COc1ccc(NC(=O)c2ccc(OC)cc2)cc1 | 11% (active)

Row | Compound | inhibition
67 | CCC(NC(=O)C1C2C=CC3(CN(Cc4ccccc4)C(=O)C13)O2)c1ccccc1 (stereo not given) | -2%
68 | COc1ccc(C(=O)OCCN2CCN(C3CN(Cc4cn(Cc5ccccc5F)nn4)S(=O)(=O)C3)CC2)cc1OC (stereo not given) | -0.1%
69 | CC(=O)C1(C(=O)Nc2nccs2)CC(c2ccccc2C(F)(F)F)=NO1 (stereo not given) | -4.24%
70 | O=C(O)c1ccc(Cn2c(=S)[nH]c3cc(Cl)ccc3c2=O)cc1 | 11% (active)
71 | COc1ccc(NC(=O)CN2C(=O)C(c3ccccc3)=NC23CCCCCC3)cc1OC | 1.88%
72 | O=C1NC[C@@H](c2ccccc2)OC(=O)[C@H](Cc2ccc(F)cc2)CC/C=C/C[C@H]1CC(=O)N(CCO)Cc1ccccc1 | -0.18%
73 | O=C(NC1CCCC1)C1CSCCS(=O)(=O)N1Cc1ccccc1 (stereo not given) | -0.17%
74 | CCc1ccc(-c2nc(SCC(=O)NC3CCCC3)n[nH]2)cc1 | 9.58% (active)
75 | COc1ccc(C(=O)OCC(=O)Nc2ccc3[nH]c(=O)[nH]c3c2)c(OC)c1OC | 4.24%
76 | FC(F)(F)c1cnc(Oc2ccccc2-c2nnc(-c3ccc(Cl)cc3)o2)c(Cl)c1 | 12.3% (active)
77 | C=C(C)C#CC(Cc1ccccc1)NCC1CC1 (stereo not given) | 0.45%
78 | O=C(CCNS(=O)(=O)c1ccc(Br)cc1)NCC1CCCO1 (stereo not given) | 12.3% (active)
79 | Nc1nnc(SCC(=O)OCc2ccc(Cl)c(Cl)c2)s1 | 10.9% (active)
80 | O=C(CSc1ccccc1)Nc1cccc(S(=O)(=O)N2CCCCC2)c1 | 5.78%
81 | COc1ccc(C(=O)Nc2c(N)nc(SCC(=O)Nc3ccc(C(C)=O)cc3)[nH]c2=O)cc1 | -0.47%
82 | CCc1ccccc1NC(=O)CSc1nnc(-c2cccs2)o1 | -2.39%
83 | Cc1cccc(NC(=O)N2CCCCCC2)c1C | 0.02%
84 | Cc1ccc(C(=O)NC2CCN(C(=O)N3CCOCC3)CC2)cc1 | 4.32%
85 | CN(C)S(=O)(=O)c1cccc(C(=O)OCC(=O)N2CCCC2=O)c1 | 1.6%

Reference: PubChem BioAssay AID720700 (The Scripps Research Institute Molecular Screening Center, 2013)
